Screening data as filed in PubChem BioAssay.
A selection: hits, their analogues and other compounds. The true share with any hit is near 3.6%.
VDR inh – vitamin D3 receptor (human) inhibition; P11473; VDR-SRC2-3 peptide fluorescence polarization, 2 h; Potency, µM, for the others: max response, negative = inhibition, most hits filed as inhibitors; 0.93% of 400,000 active; AID 504847; note: potency is the fitted concentration of half-maximal effect; % is set by controls: 0 for no effect and ±100 for the full control effect
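Reagent solutions, kept cold and dark, are dispensed first; compounds are then pinned in at 23 nl, plates briefly spun, and incubated 2 h at ambient temperature. Inhibition of VDR–SRC2-3 peptide binding is read by fluorescence polarization.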
Rango complex inh – prevents formation of the Rango-importin beta complex; Rango CFP/YFP FRET sensor + importin beta, 45 min; Q14974; 0.031% of 340,000 active; Potency, µM (top dose mostly 92.2 µM), for inactives: at the highest dose inhibition of complex formation; calls by dose curve;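 note: potency is the fitted concentration of half-maximal effect; 0% = DMSO wells and 100% = buffer wells lacking importin beta; nearly all actives have a fitted effect of over 15% in size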
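Inhibition scored from the CFP 486 nm/YFP 530 nm FRET ratio 45 min after adding 0.125 microM importin beta to 50 nM Rango biosensor preincubated 5 min with compound (room temperature, PBS with DTT, Tween-20, BSA). No-importin wells as positive control.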
GCN5L2 inh – inhibitors of human GCN5L2 histone acetyltransferase. GCN5L2 HAT assay, ThioGlo1 CoA-SH fluorescence. Potency, µM (series often up to 58.9 µM), without a hit: at the highest dose activity change, negative = inhibition, actives largely listed as inhibitors. 0.21% of 390,000 active. Q92830; note: potency is the fitted concentration of half-maximal effect; % is set by controls: 0 for no effect and ±100 for the full control effect
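Enzyme at 20nM final was mixed with library compounds for 15 min at room temperature. Peptide H3(1-25) at 75uM, acetyl-CoA at 70uM and ThioGlo1 at 50uM were then added. Plates were read immediately and after 20 min (Ex340nm/Em540nm).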
PLK1 PBD inh – inhibitors of human PLK1 polo-box domain binding; Potency, µM, for inactives: max response, negative = inhibition, hits mostly inhibitors; AID 720504; 2.8% of 360,000 active; Plk1 PBD binding of FITC phosphopeptide, fluorescence polarization; P53350; note: potency is the fitted concentration of half-maximal effect; series mostly up to about 57 µM; % is set by controls: 0 for no effect and ±100 for the full control effect; nearly all actives have a fitted effect of over 65% in size
PI5P4Ka inh – blocks human PI5P4K alpha kinase activity | P48426 | PI5P4Kalpha enzyme, ADP-Glo luminescence, 60 min; hits give low values | max response, % | 1.2% of 330,000 active | AID 652105; active = max response of -50% or lower; inconclusive = between -30% and -50%; inactive = -30% or higher; note: value at the top dose of about 77 µM; % is set by controls: 0 for no effect and ±100 for the full control effect
Target sequence (P48426 whole entry, looked up): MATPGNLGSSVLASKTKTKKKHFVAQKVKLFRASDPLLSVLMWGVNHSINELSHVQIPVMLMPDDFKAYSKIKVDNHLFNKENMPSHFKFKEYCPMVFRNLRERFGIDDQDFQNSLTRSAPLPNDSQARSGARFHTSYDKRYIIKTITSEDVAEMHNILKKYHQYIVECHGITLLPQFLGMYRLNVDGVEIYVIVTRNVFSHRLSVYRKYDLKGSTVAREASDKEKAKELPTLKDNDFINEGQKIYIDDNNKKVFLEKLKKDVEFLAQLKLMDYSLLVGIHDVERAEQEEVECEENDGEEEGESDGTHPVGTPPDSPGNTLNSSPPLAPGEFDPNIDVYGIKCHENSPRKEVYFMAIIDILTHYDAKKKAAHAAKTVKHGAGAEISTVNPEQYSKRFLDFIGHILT
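qHTS, 1536-well: enzyme/substrate mix, compound by pin tool, 5 microM ATP final; RT 60 min; ADP-Glo reagents 1 (45 min) then 2 (30 min); luminescence.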
Rango release inh – prevents RanGTP from dissociating the Rango-importin beta complex; Potency, µM (highest dose often 46.1 µM), without a hit: top-dose activity change, negative = inhibition; Biochemical FRET Rango-importin beta, RanGTP-induced dissociation; AID 540253; 0.071% of 340,000 active; O95149+P62826; calls by dose curve; note: potency is the fitted concentration of half-maximal effect; % of control where 0% means no effect; nearly all actives have a fitted effect of over 45% in size
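Quantitative HTS using a FRET biosensor: 0.1 uM Rango, 0.25 uM importin beta, 0.6 uM Ran, 2 mM GTP, 0.2 uM RCC1 final, PBS with DTT, Tween-20 and BSA. Post-read taken 45 min after Ran addition.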
Numbers without * were called inactive; ? = inconclusive; . = not tested or not shown. Unless noted, calls come from the whole dose curve; as a rule, active = well fitted curve in the direction sought with a large enough effect; inconclusive = small, poorly fitted or top-dose-only effect, or another doubt; inactive = no such curve, though single readings can be large; an effect the other way counts as inactive or inconclusive.

SMILES	VDR inh	Rango complex inh	GCN5L2 inh	PLK1 PBD inh	PI5P4Ka inh	Rango release inh
Cc1cccc(OCc2ccc(-c3nc(C#N)c(NCc4cccnc4)o3)o2)c1	7%	.	-19%	.	.	.
Cc1ccc(S(=O)(=O)NNc2ccccc2)cc1	?	9%	28µM*	28µM*	.	0%
CCOc1cc(/C=N/NC(=O)c2cccs2)cc([N+](=O)[O-])c1O	12%	1%	-10%	?	?	-1%
CCOC(=O)C1=C(C)N=c2sc(=Cc3cc(Cl)c(OCC(=O)O)c(Cl)c3)c(=O)n2C1c1cccc(OC)c1 (stereo unspecified)	.	.	.	27µM*	-74*	.
CCOCCCNC(=O)c1ccc2c(c1)ncn2-c1ccc(C)cc1C	?	2%	1%	19µM*	-12	11%
N#CCCN(Cc1cccnc1)C(=S)NC(=O)c1ccco1	-7%	-3%	5%	-5%	1	-14%
CCCCC1CCC(C(=O)N2CC(=O)Nc3ccc(C)cc3C2c2ccc(F)cc2)CC1 (stereo unspecified)	9%	.	-17%	.	.	.
N#CC1=C(N)NC(=S)C(C(N)=O)C1c1ccc(Cl)cc1Cl (stereo unspecified)	22µM*	-1%	-5%	19µM*	?	-11%
O=C(NC1CCS(=O)(=O)C1)Oc1ccccc1 (stereo unspecified)	-16%	3%	-9%	27µM*	-15	-24%
Cc1nn(C(=O)CCCn2cc([N+](=O)[O-])cn2)c(C)c1Cl	-8%	0%	-6%	21µM*	?	-9%
CCOc1ccccc1NC(=O)NC(CC)c1c(-n2cccc2)sc2c1CCN(C)C2 (stereo unspecified)	6%	.	-2%	.	.	.
CC1CCC(=O)N(CCOc2ccccc2)CC1 (stereo unspecified)	?	3%	4%	27µM*	-4	-17%
CCOC(=O)c1ccc(NC(=O)CN2c3ccccc3S(=O)(=O)c3ccccc32)cc1	12%	.	-9%	.	.	.
COc1ccc(CCN(C)CCC(=O)Nc2cc(C)ccc2C)cc1OC	2%	-3%	1.6µM*	-12%	-1	-24%
CCOc1ccc(NC(=O)Cn2cc(C(=O)c3ccccc3)c(=O)c3cc4c(cc32)OCCO4)cc1	-3%	.	2%	.	.	.
O=C(N/N=C/c1cc2c3c(c1O)CCCN3CCC2)c1ccccc1O	-17%	?	-12%	-10%	-14	?
O=C(NC1CCCCCCC1)c1cc(-c2ccccn2)nc2ccccc12	-3%	1%	-12%	27µM*	-29	8%
Cc1ccc(C2C(C#N)=C(N)Oc3n[nH]c(-c4cccnc4)c32)o1 (stereo unspecified)	-3%	-1%	-9%	?	?	17%
N#CC1=C(N)NC(=S)C(C(N)=O)C1c1ccccc1F (stereo unspecified)	4.5µM*	?	-24%	19µM*	?	-8%
CC(C)CN(Cc1cc(=O)oc2cc(-c3ccccc3)c(O)cc12)CC(C)C	-24%	1%	-15%	30µM*	-3	-6%
Cc1ccc(C(=O)NCC2CCCO2)cc1N1CCCC1=O (stereo unspecified)	7%	-5%	32%	27µM*	-22	3%
CO/N=C/C(=N\Nc1ccc(OC)cc1)C(=O)c1ccc(F)cc1	1%	-4%	-11%	24µM*	6	3%
CCOc1ccc(/C=C2/C(=N)N3OC(C)=CC3=NC2=O)cc1OC	?	2%	-10%	21µM*	-19	21%
Cc1nnc(N2CCN(c3ccccc3F)CC2)c2c1nnn2Cc1ccccc1Cl	10%	.	4%	.	.	.
CCOc1ccccc1CNC(=O)c1cc2c(=O)n(Cc3ccccc3)ccc2nc1C	2%	.	13%	.	.	.
SMILES	VDR inh	Rango complex inh	GCN5L2 inh	PLK1 PBD inh	PI5P4Ka inh	Rango release inh
Nc1nc(N=Nc2ccc(O)cc2)cc(=O)[nH]1	.	.	.	-26%	-52*	.
COc1ccc([C@H]2OCC3C2CO[C@@H]3c2ccc(OC)c(OC)c2)cc1OC (stereo partly specified)	1%	.	11%	.	.	.
Cc1onc(-c2ccccc2Cl)c1C(=O)Nc1sc2c(c1C#N)CCC2	-11%	?	-6%	27µM*	?	?
CSc1cccc(NC(=O)c2ccc3c(c2)CCCN3S(C)(=O)=O)c1	11%	.	-11%	.	.	.
O=C1C(Cl)=C(N2CCCCCC2)C(=O)N1c1ccccc1Cl	-7%	?	-4%	?	-6	?
CCc1ccc(C(=O)c2cn(CC(=O)Nc3cc(OC)ccc3OC)c3ccc(Cl)cc3c2=O)cc1	-16%	.	2%	.	.	.
CC(C)Oc1ccc(CNC(=O)Cn2nc(N3CCN(c4ccccc4)CC3)ccc2=O)cc1	7%	.	1%	.	.	.
O=C1C2=C(S[C@@H]3O[C@H](CO)[C@@H](O)[C@H](O)[C@H]3O2)C(=O)c2ccccc21	35µM*	.	.	.	.	.
CCOc1ccccc1NC(=O)C(C)Sc1nc(-c2ccccc2)c(C#N)c(=O)[nH]1 (stereo unspecified)	-2%	.	-14%	.	.	.
ON=C1c2cc(OCCN3CCCCC3)ccc2-c2ccc(OCCN3CCCCC3)cc21	?	0%	-10%	19µM*	-14	1%
CCCNC(=O)CCCCn1c(=S)[nH]c2c([nH]c3ccc(OC)cc32)c1=O	?	-6%	-6%	21µM*	?	0%
CC(=O)Oc1cc(C)c(OC(C)=O)c2ccccc12	2%	.	-10%	.	.	.
O=[N+]([O-])c1c(NCCCO)cc(SCc2ccco2)c2nonc12	-25%	-4%	-6%	?	0	-12%
CC12CCC(C[N+](C)(CCC[N+](C)(C)C)C1)C2(C)C (stereo unspecified)	4%	.	22µM*	.	.	.
O=S1(=O)CC(N2CCSCC2)CN1Cc1cn(Cc2ccc(Cl)cc2)nn1 (stereo unspecified)	.	.	.	-7%	-2	.
Cc1cc(Cl)ccc1NC(=O)c1cc2ccccn2n1	0%	.	-2%	.	.	.
CNC(=O)C1CCC(Cn2c(=O)c3sccc3n(CC(=O)Nc3ccc(C)c(F)c3)c2=O)CC1 (stereo unspecified)	2%	.	-2%	.	.	.
CC1CCc2sc(NC(=S)NC(=O)c3ccccc3)c(C#N)c2C1 (stereo unspecified)	?	-2%	-3%	?	-22	-1%
CC(C)(C)NC(=O)C(c1ccc(C(F)(F)F)cc1)n1c(=O)c(-c2ccco2)nc2ccccc21 (stereo unspecified)	.	.	.	-21%	-64*	.
